# Assays:
# Test in all cases: PBM binding z-score (relative to random genomic background probes); higher = stronger binding; sequences stand for … in GC…GCGATTGACAGCGTAGAATGAAGG
# [1] = test system: PPARg:RXRa DBDmut IVT, anti-RXR (DBD mutation: RXRa K156A/R161A, NR concentration 270 nM, RXRa partner concentration 90 nM)
# Procedure, shortened: (§1)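 Each nuclear receptor dimer, without ligand, was incubated for 1 h on custom Agilent 4×180K protein-binding microarrays. Binding was detected with antibodies against each partner (one per run), and scanned fluorescence was regression-normalized. The binding z-scores are referenced to random human genomic background probes.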
# [2] = test system: PPARg:RXRa IVT, anti-PPARg (NR concentration 270 nM, RXRa partner concentration 90 nM)
# Procedure, shortened: as §1
# [3] = test system: PPARg DBDmut:RXRa IVT, anti-PPARg (DBD mutation: PPARg1 K132A/R137A, NR concentration 270 nM, RXRa partner concentration 90 nM)
# Procedure, shortened: as §1
# [4] = test system: PPARg DBDmut IVT, anti-PPARg (DBD mutation: PPARg1 K132A/R137A, NR concentration 270 nM)
# Procedure, shortened: as §1
# [5] = test system: PPARg homodimer (NR concentration 180 nM)
# Procedure, shortened: as §1
# [6] = test system: PXR:RXRa (NR concentration 270 nM, RXRa partner concentration 90 nM)
# Procedure, shortened: as §1
# [7] = test system: PXR homodimer (NR concentration 270 nM)
# Procedure, shortened: as §1
# [8] = test system: RARa:RXR (NR concentration 270 nM, RXRa partner concentration 90 nM)
# Procedure, shortened: as §1
# [9] = test system: RARa homodimer (NR concentration 270 nM)
# Procedure, shortened: as §1
# [10] = test system: RARb:RXRa (NR concentration 270 nM, RXRa partner concentration 90 nM)
# Procedure, shortened: as §1
# [11] = test system: RARb homodimer (NR concentration 270 nM)
# Procedure, shortened: as §1
# [12] = test system: RARg:RXRa (NR concentration 270 nM, RXRa partner concentration 90 nM)
# Procedure, shortened: as §1
# [13] = test system: RARg homodimer (NR concentration 270 nM)
# Procedure, shortened: as §1
# [14] = test system: RXRa DBDmut IVT, anti-RXR (DBD mutation: RXRa K156A/R161A, NR concentration 90 nM)
# Procedure, shortened: as §1
# [15] = test system: RXRa homodimer (NR concentration 180 nM)
# Procedure, shortened: as §1
# [16] = test system: THRa:RXRa (NR concentration 90 nM, RXRa partner concentration 90 nM)
# Procedure, shortened: as §1
# [17] = test system: THRa homodimer (NR concentration 90 nM)
# Procedure, shortened: as §1
# [18] = test system: VDR homodimer (NR concentration 270 nM)
# Procedure, shortened: as §1
Sequence,PBM binding z-score [1],PBM binding z-score [2],PBM binding z-score [3],PBM binding z-score [4],PBM binding z-score [5],PBM binding z-score [6],PBM binding z-score [7],PBM binding z-score [8],PBM binding z-score [9],PBM binding z-score [10],PBM binding z-score [11],PBM binding z-score [12],PBM binding z-score [13],PBM binding z-score [14],PBM binding z-score [15],PBM binding z-score [16],PBM binding z-score [17],PBM binding z-score [18]
CGTAAAAGTTCAAGGTAACGTAACAGAAAGCAGC,0.129,1.62,1.87,1.28,2.19,3.49,1.82,2.92,1.29,4.99,3.55,4.73,5.27,4.27,3.81,2.92,1.17,2.67
AGTCAAAATTCATCTAGGTAACGTAAGATATGCT,0.746,2.03,1.05,0.853,0.212,-0.186,0.107,0.122,0.616,0.168,-0.349,0.038,0.342,0.0782,-0.00435,0.538,0.0978,-0.296
TAGCCTAGGTCAGATCGGGCCAGTAAACGCTATA,0.412,1.24,-0.563,-0.294,-0.374,1.12,-0.666,0.814,-1.71,2.85,1.72,2.66,3.21,-0.396,1.32,3.89,-0.219,-0.568
CCGAATGGGGCATAAGGTTACCATAAGCCAGCCC,0.417,1.24,-1.29,-1.15,0.844,0.477,-0.466,1.55,-0.315,1.79,1.7,1.67,1.03,-0.221,1.49,2.1,1.45,-0.245
GCAGACAGGTGAAACGCAGGTATCTCAGGGTGGC,0.78,0.498,-0.724,-0.85,-0.577,-0.328,-0.634,0.112,-0.595,0.463,0.0151,0.137,0.315,-0.484,0.588,0.272,-0.471,-0.528
CCGGCTGGGGCAAGGTTACCATAACGCACAGCCA,-0.429,0.466,-1,-1.85,0.0716,0.337,-0.654,0.922,-0.728,1.64,1.41,1.14,1.27,-1.12,1.14,1.03,-0.0935,-0.883
TAGCCTAGGTCATTCAGGGCCCAGTATAGAAAGC,1.83,2.54,0.246,-0.28,1.19,1.88,-0.155,2.32,-0.0549,3.54,2.54,3.96,4.34,1.96,3.13,3.47,0.59,1.54
CCAGGCAGGTGAAAGGTAACTCAGTCTGGTACGC,2.16,3.13,-1.38,-0.814,1.59,0.457,-0.265,1.53,-0.973,1.02,0.447,0.784,0.255,-0.641,1.53,0.824,-0.15,-0.0369
